From PubChem
Most compounds without a hit are left out; they make up all but 12% or so of the library.
BAZ2B block: qHTS Assay for Inhibitors of BAZ2B | 360,000 compounds, 4.4% hits | Bromodomain adjacent to zinc finger domain protein 2B (Homo sapiens), Q9UIF8 | Potency, µM (top dose mostly 114 µM), for inactives: at the top dose activity change, negative = inhibition, usual class: inhibitors | AlphaScreen BAZ2B-H3K14Ac peptide displacement; also: % is scaled to controls: 0 for no effect and ±100 for the full control effect; nearly all actives have a fitted effect of over 60% in size
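Inhibition is scored as reduced AlphaScreen emission. The BAZ2B/b-H3(5-23)K14Ac complex (50 nM each) in PBS pH 7.4, 0.01% Tween-20 meets compound (up to 110 uM) for 30 min at RT before bead addition.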
JMJD2A Tudor: qHTS Assay for Inhibitors of JMJD2A-Tudor Domain. AlphaScreen JMJD2A-Tudor / H3K4me3 peptide binding. Potency, µM (titrated, usually from 114 µM), for inactives: top-dose activity change, negative = inhibition, most hits filed as inhibitors. 390,000 compounds, 4.4% hits; also: % is scaled to controls: 0 for no effect and ±100 for the full control effect; nearly all actives have a fitted effect of over 50% in size
L3MBTL1 block: qHTS Assay for the Inhibitors of L3MBTL1 | Lethal(3)malignant brain tumor-like protein 1 (Homo sapiens), Q9Y468 | AlphaScreen L3MBTL1–H3K9me1 peptide binding | Potency, µM (doses to about 57.1 µM), for inactives: at the highest dose activity, negative = inhibition, actives largely listed as inhibitors | 230,000 compounds, 0.66% hits | AID 485360, 2010; also: % is scaled to controls: 0 for no effect and ±100 for the full control effect; nearly all actives have a fitted effect of over 60% in size
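L3MBTL1 50 nM + b-AHA-H3(1-15)K9me1 75 nM, 30 min RT; compound added, 30 min RT; streptavidin donor/Ni-chelate acceptor beads 10 ug/mL each final, 30 min RT dark; AlphaScreen read.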
Sfp PPTase inh: qHTS Assay for Inhibitors of Bacillus subtilis Sfp phosphopantetheinyl transferase (PPTase); Biochemical Sfp PPTase activity, qHTS; Potency, µM, for inactives: largest response in the series, negative = inhibition, most hits filed as inhibitors; 4'-phosphopantetheinyl transferase ffp (Bacillus subtilis), Q9F4F7; 310,000 compounds, 3.5% hits;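 also: the enzyme is Sfp with the accession as filed and its product quenches rhodamine fluorescence; 0% = enzyme reaction without inhibitor and -100% = no enzyme wells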
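Reaction rates are the 30-min fluorescence difference (ex 525, em 598 nm) in wells containing 15 nM Sfp, 5 uM rhodamine-CoA and 12.5 uM BHQ-2-YbbR at pH 7.6 with 10 mM MgCl2.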
G9a inh: qHTS Assay for Inhibitors of Histone Lysine Methyltransferase G9a. G9a H3K9 monomethylation, AlphaScreen, 2 h. Potency, µM (series often up to 102 µM), for the others: at the top dose activity, negative = inhibition, usual class: inhibitors. 350,000 compounds, 8.8% hits. AID 504332, 2011. Histone-lysine N-methyltransferase EHMT2 (Homo sapiens), Q96KQ7; also: % is scaled to controls: 0 for no effect and ±100 for the full control effect; nearly all actives have a fitted effect of over 75% in size
Target sequence (Q96KQ7 913-1193 limits assumed): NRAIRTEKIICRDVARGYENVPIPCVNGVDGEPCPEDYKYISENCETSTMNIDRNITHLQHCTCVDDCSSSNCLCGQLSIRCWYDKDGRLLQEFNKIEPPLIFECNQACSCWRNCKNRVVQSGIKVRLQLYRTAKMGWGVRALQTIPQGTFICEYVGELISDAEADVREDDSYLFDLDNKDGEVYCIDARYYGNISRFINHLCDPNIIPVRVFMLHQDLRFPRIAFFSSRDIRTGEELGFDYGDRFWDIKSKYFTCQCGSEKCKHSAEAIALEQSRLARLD
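Signal arises when biotinylated H3K9 peptide, once monomethylated, bridges streptavidin donor and antibody-captured acceptor beads. Enzyme at 20 nM was preincubated 15 min with test compounds; peptide 500 nM and SAM 20 uM then reacted for 2 h.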
HP1b chromo inh: HTS for Inhibitors of HP1-beta Chromodomain Interactions with Methylated Histone Tails; AID 540317, 2011; 390,000 compounds, 0.56% hits; Chromobox protein homolog 1 (Homo sapiens), P83916; Potency, µM (top dose mostly 114 µM), without a hit: at the highest dose activity change, negative = inhibition, usual class: inhibitors; AlphaScreen HP1-beta / biotin-H3K9me3 peptide binding; also: nearly all actives have a fitted effect of over 70% in size
Target sequence (P83916 whole entry, looked up): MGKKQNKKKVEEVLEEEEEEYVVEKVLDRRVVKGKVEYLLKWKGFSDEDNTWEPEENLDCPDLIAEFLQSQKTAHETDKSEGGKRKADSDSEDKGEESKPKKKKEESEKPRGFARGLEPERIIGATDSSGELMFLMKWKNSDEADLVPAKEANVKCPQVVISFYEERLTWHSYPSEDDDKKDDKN
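HP1-beta protein (50 nM final) preincubated 30 min at room temperature with biotinylated H3(1-18)K9me3 peptide (50 nM) in PBS pH 7.4, 0.01% Tween-20, then compound added for 30 min. AlphaScreen streptavidin donor/nickel chelate acceptor beads (10 ug/mL final), 30 min dark, luminescence read.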
The depositor's hits bear a star; ? = inconclusive; . = no result shown; [ ] = remark or other dose. Calls follow the shape of the dose curve; as a rule, active = well fitted curve in the direction sought with a large enough effect; inconclusive = small, poorly fitted or top-dose-only effect, or another doubt; inactive = no such curve, though single readings can be large; an effect the other way counts as inactive or inconclusive. Potency is read from the fitted curve at half-maximal effect.

SMILES	BAZ2B block	JMJD2A Tudor	L3MBTL1 block	Sfp PPTase inh	G9a inh	HP1b chromo inh
Cc1ccc(OCC(=O)N/N=C/c2cccn2C)cc1C	-33%	?	-5%	-22%	-13%	2%
CCCCNC(=O)c1c(-c2ccccc2)c(-c2ccccc2)nn(C)c1=O	-2%	-7%	.	.	-46%[59 µM]	24%
COc1ccc(C2C=C(c3ccc(Cl)c(Cl)c3)Nc3ncnn32)cc1 (centres undefined)	-4%	-19%	.	.	-2%[59 µM]	51%
O=C(NCCCn1ccnc1)c1cccnc1	-11%	-7%	5%	4%	7%[59 µM]	47%
COC(=O)CN1C(=O)C(C)(C)c2cc(S(=O)(=O)NCc3ccc(Cl)cc3)ccc21	1%	-6%	.	.	3%[59 µM]	27%[57 µM]
COc1ccc(NC(=O)CNCc2ccc(Cl)cc2)cc1S(=O)(=O)N1CCOCC1	.	3.5µM*	-1%	.	.	?
COc1ccc(C(C(=O)Nc2ccc(C(C)C)cc2)N(C)C(=O)Cc2cccs2)cc1 (centres undefined)	-5%	-29%	.	.	13%[59 µM]	45%
COc1cccc(/C=C2/CCC(CN(C)C)C2=O)c1 (centres undefined)	.	79µM*	.	.	.	?
O=[N+]([O-])c1cc2c(cc1CN1CCN(c3ccccc3F)CC1)OCO2	56µM*	-31%	-7%	-8%	-19%[59 µM]	9%
Cc1cc(=O)c2c(O)c(O)ccc2o1	?	3.2µM*	18µM*	79µM*	1.8µM*	7%
COCCn1c(SCC(=O)c2ccc(Cl)cc2)nnc1C(C)C	0%	50µM*	-2%	79µM*	11µM*	-11%
O=C(Cn1c(-c2cccs2)cc2ccccc21)N1CCN(c2ccc(F)cc2)CC1	-11%	-9%	.	.	-4%[59 µM]	20%
Cc1ccc2nc(SCC(=O)Nc3cccc([N+](=O)[O-])c3)[nH]c2c1	?	?	-5%	14%	13%[59 µM]	-2%
COC(=O)c1[nH]c2ccc(Br)cc2c1NC(=O)CN1CCCc2ccccc21	-6%[57.1 µM]	-26%	-3%	19%	-24%[59 µM]	32%
CCOc1cc(C(=O)Nc2ccc(S(=O)(=O)Nc3cc(OC)nc(OC)n3)cc2)cc(OCC)c1OCC	1%	-16%	.	.	?	37%
O=C(O)c1ccc(Cl)c(S(=O)(=O)NC(Cc2c[nH]c3ccccc23)C(=O)O)c1 (centres undefined)	-15%	-34%	.	5%	?	6%
COc1cc(/C=C/C(=O)/C=C(O)/C=C/c2ccc(O)c(OC)c2)ccc1O	?	?	-6%	6%	10%[2.33 µM]	-13%
O=C(NC(=S)Nc1ccc2ncccc2c1)c1ccccc1	?	?	-9%	50µM*	56µM*	5%
CN1C(=O)/C(=C/c2ccc(O)c([N+](=O)[O-])c2)NC1=S	?	-32%	-22%	1%	40µM*	2%
COCC(=O)N1CCC[C@@]2(CCN(Cc3ccc(C#N)cc3)C2)C1	.	.	.	11%	-11%[12.7 µM]	.
Cc1ccc(-c2csc3ncnc(SCc4ccc(C(=O)O)cc4)c23)cc1	50µM*	?	-2%	50µM*	.	17%
O=C(O)CC(NCc1ccco1)C(=O)OCCc1ccccc1 (centres undefined)	-5%	6.3µM*	2%	-13%	32µM*	-19%
O=C(NCc1ccco1)c1ccccc1-c1nc(-c2ccccc2)no1	56µM*	-21%	.	4%	-6%	-5%
